The campaign covered roughly 65,000 compounds. About 2,100 (3.2%) showed an effect of 50% or more. The median lay at about -52%. The entries come from a sample that favours strong results as a whole.

In this test the test system is Plasmodium falciparum. Description: Screen against P. falciparum Asexual Blood Stage (ABS), at 5uM. Type of test: functional, Dd2. Conditions: tested at 5 uM.
Turning to `CCCc1ccc2oc(C(=O)N3CCCN(C)CC3)c(C)c2c1`, the INHIBITION is -22.2%.
Then `COc1cccc(CN2CCCCCC2c2sccc2C)c1O` (stereo not given), with -7.83%; and `O=C(c1ccc(F)cc1)N1CCN2C[C@H](OCc3cccnc3)C[C@H]2C1`, with 1.13%.
The result for `Cn1cc(N2CC3(CCN(CC4CC4)CC3)OCC2=O)cn1` reads -53.1%; that for `Cn1nc(C(=O)NCc2ccc(Cl)cc2)c2c1CCS(=O)(=O)C2`, -79%; that for `CSC1=Nc2c(cnn2-c2ccc(C)cc2)C2=NCCCN12`, 53.5%.
On to `CCC1=NC2(CCC(C(=O)Nc3ccc(C)nc3)CC2)C(=O)N1C` (stereo not given), for which the INHIBITION was -28.2%.
The result for `N#CCCN(C(=O)CN1CCCC1c1cccs1)c1ccccc1F` (stereo not given) reads 40%; that for `CCS(=O)(=O)N1CCC2(CC1)CN(c1ccsc1)C(=O)CO2`, -0.697%.
Then `CCc1nc(CNCC2CCCN2c2cccnn2)cs1` (stereo not given), with 58.7%; and `CCOc1ccc(Cl)c(C(=O)NCCC(=O)Nc2ccccn2)n1`, with 31.1%; and `O=C(CC1CC1)N1C[C@H]2CN(CC3CC3)C(=O)[C@H]2C1`, with -64.7%.
The result for `Cc1nc(-n2cnnc2)ccc1-c1cccc2c1CCNC2` reads 68.7%.
Turning to `CO[C@@H]1CCN(S(=O)(=O)c2cccs2)[C@H]1Cc1cccnc1`, the INHIBITION is reported as -8.97%.
Regarding `CC(=O)N1CCCCC1c1nc(N)ncc1-c1ccccc1` (stereo not given), the INHIBITION is reported as -145%.
Then `CCn1nnc2c1C(COCCN(C)C)CN(Cc1ccc(C)s1)C2` (stereo not given), with 60.1%; and `O=C(NCCNc1ccc(Br)cn1)c1ccc(O)cc1`, with -20.5%; and `COc1ccc(CN2C[C@@H]3CN(Cc4ccncc4)C[C@@H]3C2=O)cc1`, with -48%.
Regarding `Cc1ccc(C(=O)Nc2ccccc2F)n1C`, the INHIBITION is -184%.
The result for `Cc1nc(CN2CCN(C3CCOC3)Cc3cccnc32)cs1` (stereo not given) reads -78.6%.
The result for `CCOc1ccnc(N2CCCN(c3nc(CC)ns3)CC2)n1` reads -63.7%.
Then `COc1ccccc1N1CCC(CNCc2c(C)nn(C)c2OC)C1` (stereo not given), with 53.5%.
As to `Cc1ccc(NC(=O)CC2NC(N3CCc4ccccc43)=NC2=O)cc1` (stereo not given), the INHIBITION is given as -135%.
The result for `Cn1c(=O)c2sccc2n(CC(=O)Nc2cccc(Cl)c2)c1=O` reads 59.4%.
The result for `COc1cccc2c1OCC(C(=O)NCc1ncc3c(n1)CCC3)C2` (stereo not given) reads -33%; that for `O=C(c1ccccn1)N1CCC2(CC1)COC(COCC1CCCC1)C2` (stereo not given), -14.7%; that for `CN(C)c1ccc(C(=O)N2CCC(c3cc4cnccc4[nH]3)CC2)cc1`, 29.8%.
Regarding `COc1ccc(NC2(C(=O)N3CCn4cncc4C3)CCCC2)cc1`, the INHIBITION is -27.6%.
Then `Cc1cc(N2CCC3(CCCN(CCO)C3=O)C2)nc2ccccc12` (stereo not given), with 19.1%; and `Cc1ncsc1C(=O)NC1CCN(Cc2ccc(C(F)(F)F)cc2)CC1`, with -104%; and `Cn1cc(-c2nc(CN3CCN(CCO)CC3)cs2)cn1`, with -59.9%.
Then `CCC(CNC1CCN(C(C)=O)CC1)Oc1cccc(C)c1` (stereo not given), with 53.2%; and `O=C(C1CCS(=O)(=O)CC1)N1C[C@@H]2CC[C@H]1CN(Cc1ccccc1)C2`, with -51.3%; and `O=C1NC(c2ccccc2)=N[C@@]12CC[C@@H]1CN(Cc3ccccc3)C[C@@H]12`, with 42.6%.
The result for `CCN1CCN(CCNC(=O)c2ccn(-c3ccc(F)cc3)n2)CC1` reads -11.4%; that for `Cn1cc(CN2C[C@H]3CCC[C@@]3(COCC3CC3)C2)cn1`, 54.1%; that for `COc1ccccc1C1(CNc2cn[nH]c(=O)c2Cl)CCOCC1`, -28.1%.
In the case of `Cc1cc(-c2cnc(N3CCSCC3)nc2C(C)C)on1`, the INHIBITION is listed as 63.8%.
Turning to `CCOCc1cnc2n1CCN(C(=O)c1cn(C)c3ccccc13)C2C` (stereo not given), the INHIBITION is -9.29%.
Then `CCOc1ccc(CNC(=O)N(C)CC(C)(C)O)cc1C`, with -65.1%.
Then `O=C(c1cocn1)N1CC[C@H]2OCC[C@@]2(COc2ncccc2F)C1`, with -34.6%; and `COCC(=O)Nc1ccc(-c2noc([C@@H]3CCCN3)n2)cn1`, with 52.6%; and `CC(C)(C)n1ncc(NCc2ccccc2)c(Cl)c1=O`, with -43.4%.
With `COCCN1CCO[C@H]2CN(C(=O)c3cccs3)C[C@H]21`, the INHIBITION was -92.4%.
The result for `CC(O)CN1CCC(CNCc2cccc(OC(C)C)c2)CC1` (stereo not given) reads 62.4%.
For the compound `COc1cccc(CNCc2ccnc(N3CCOCC3)c2)c1OC`, the INHIBITION was -35.6%.
For the compound `CC/C=C(\C)CN1CCC(CNC(=O)c2c[nH]c(=O)c(Cl)c2)C1` (stereo not given), the INHIBITION was -7.22%.
As to `CC(C)c1cc(C(=O)N2CCOC3(CCCC3)C2)no1`, the INHIBITION was -111%.
For `COc1ccc(CNCCc2cc(F)cc3c2OCOC3)cc1O`, the INHIBITION was 37%.
Regarding `CCN1CCN(C2CCN(Cc3ncc(C(C)(C)C)o3)CC2)C1=O`, the INHIBITION worked out at 53.1%.
Then `Cc1ncc2c(n1)CN(Cc1nnc(Cc3ccccc3)o1)CC2`, with -25%; and `CC(C)CC(NCc1cccs1)c1ccccn1` (stereo not given), with -21.4%; and `CN1CCC(N(C)C[C@H]2CC[C@@H](Cc3cccc(O)c3)O2)CC1`, with 57.5%.
The result for `COCC1COCCC12CCN(S(=O)(=O)c1ccc(C)cc1)CC2` (stereo not given) reads -71.5%; that for `COc1ccccc1CCNC(=O)CN1CCCC1c1noc(C)n1` (stereo not given), -3.9%; that for `CCN(CC)c1ccc2ccc(C(=O)N3CCCCO3)cn12`, 44.7%.
The result for `NC(=O)c1ccc(C2CCCNC2)nc1` (stereo not given) reads -43.7%.
For `CCN(CC)C(=O)CN1CCC2(C=Cc3cc(Cl)c(C)cc3O2)CC1`, the INHIBITION is recorded as 49.3%.
As to `CC(C)CC(NCc1ccsc1)c1ccccn1` (stereo not given), the INHIBITION came out at 60%.
Then `CCc1nc(C2CCCN2CCCS(=O)(=O)c2ccccc2)no1` (stereo not given), with 48.7%; and `O=C(NCc1cc(Br)cs1)Nc1cn[nH]c1`, with -116%; and `N#CCCN(C(=O)CN1CCCC1c1ccccc1Cl)c1ccccc1` (stereo not given), with 40.4%.
The result for `Cn1c(CN2CCCCCC2)cc(=O)c(O)c1CN1CCCC1` reads 60.2%; that for `CCOc1c(F)cccc1C(=O)N(c1cccnc1)C(C)C`, -2.56%; that for `Cc1cnn(C2CCCN(C(=O)c3cccc4c3OCO4)C2)c1` (stereo not given), -116%.
Then `OC(CNCCn1cccn1)c1cccc(Br)c1` (stereo not given), with 64.3%; and `COc1ccc(CNC2CCN(c3ccccc3)C2)c(OC)c1OC` (stereo not given), with 55.2%.
As for `Cc1cccc(NC2CCc3c2[nH]c(=O)n(C2CCCCC2)c3=O)c1C` (stereo not given), the INHIBITION was -28.8%.
Then `COc1ccccc1C1(CNc2ccc(C(=O)N(C)C)cn2)CC1`, with -70.8%; and `Oc1cccc(CNC2CCN(CCc3ccncc3)CC2)c1`, with -18.8%; and `OC1(CN2CCCCC2)CCN(c2cc(C(F)(F)F)ccn2)C1` (stereo not given), with 39.2%.
Then `Cc1ccc(S(=O)(=O)c2ncccc2CN2CCN(C)CC2)cc1`, with 24.6%.
As to `CC(C)CN1CCn2c(nc3cc(C(=O)NC(C)C)ccc32)C1`, the INHIBITION is -53.7%.
The result for `O=C1CC(c2ccccc2)c2cnn(C3CCCC3)c2N1` (stereo not given) reads -173%.
For the compound `CN(CC1CCN(CCO)CC1)CC(O)c1ccc(F)cc1F` (stereo not given), the INHIBITION stood at 56.7%.
With `c1ccc2c(c1)ccn2CCCNC1CCOC2(CCOCC2)C1` (stereo not given), the INHIBITION is recorded as 61.8%.
The result for `O=c1n(CCNc2cccc3ccccc23)nc2ccccn12` reads -149%; that for `Nc1ccnc(-c2cc(NC3CCNCC3)nc3[nH]ccc23)c1`, -29.8%; that for `NCC1Cc2cc(-c3cnccn3)cc(Cl)c2O1` (stereo not given), -13.4%.
The result for `COc1cccc(CN2CC[C@H]3[C@@H](C2)[C@H](c2ccsc2)CN3C(C)=O)c1` reads 54.8%; that for `O=C1CC[C@H]2CN(Cc3cccnc3)CC[C@H]2N1CCc1c[nH]cn1`, -154%; that for `CSc1ccc(CNc2n[nH]c(C)n2)cc1`, -43.7%.
On to `COc1ccc(CN(C)[C@@H]2COC[C@H]2c2ccc(F)cc2)c(OC)c1`, for which the INHIBITION is listed as 9.39%.
Turning to `Cc1c(Cl)cccc1S(=O)(=O)N1CCC(S(=O)(=O)c2nncn2C)CC1`, the INHIBITION is given as -68.7%.
The result for `CN(C)C(=O)N1CCC(c2nc3ccc(-c4ccccc4)cn3n2)CC1` reads -52.3%.
Then `CN(C)CC1(O)CCCN(c2nc(-c3ccccc3)no2)CC1` (stereo not given), with -61.2%.
As to `CN1CCN(c2ncc(-c3cnccn3)c([C@H]3CCCO3)n2)CC1`, the INHIBITION was -10.1%.
Then `OC1(CN2CCCCC2)CCN(c2nccc(C(F)(F)F)n2)C1` (stereo not given), with -41.9%; and `Cc1ccsc1[C@@H]1CCN(C(=O)Cc2ccc(O)cc2)C[C@H]1O`, with 11.1%.
As for `CCn1nc(C)c(CN(Cc2ccccn2)Cc2ccccc2Cl)c1C`, the INHIBITION is listed as -33.9%.
The result for `CCOc1ccc(C(=O)Nc2c(C)nc3ccc(Cl)cn3c2=O)cc1` reads -87.3%; that for `Cc1cccnc1CN1CCN(C(=O)c2cnn(C(C)C)c2)CC1`, -15.2%.
Then `CCN1CCN(c2ccc(F)cc2C(C)NCc2noc(C)n2)CC1` (stereo not given), with 53.9%; and `CC(=O)N[C@@H]1CN(C2CCN(c3ccccc3F)CC2)C[C@H]1C(C)C`, with -24.8%; and `Fc1ccc(CNCc2nnc3n2CC(C(F)(F)F)CC3)c(F)c1` (stereo not given), with -35%.
The result for `Cc1ccc(C(CNCc2ccncc2)N2CCOCC2)s1` (stereo not given) reads -40.9%; that for `COc1cccc(CN2CCCCC2c2n[nH]cc2-c2cc(C)no2)c1` (stereo not given), 35.3%; that for `Cc1cc(C2NC(=O)CN2Cc2ccc(Br)cc2)cc(C)c1O` (stereo not given), -78.2%.
Regarding `O=C(C1CCCN(Cc2ccccc2)C1)N1CCc2sccc2C1` (stereo not given), the INHIBITION was 12.7%.
Then `CCCn1ncc(CN2C[C@@H]3CCCN3C[C@H]2Cc2ccccc2)c1C`, with 57.8%.
The result for `Cc1ccnc(N2CCC(OCCN3CCCCC3)C2)n1` (stereo not given) reads -83.8%; that for `CN(C)C(=O)c1cnc2n1CCN(Cc1cccnc1)C2`, -6.2%; that for `CN1CCN(C[C@H]2CC[C@@H](Cc3ccc(CN4CCCC4)cc3)O2)CC1`, 36.4%.
As to `Cc1nccc(NCc2cncc3c2CCN(CC2CCOC2)C3)n1` (stereo not given), the INHIBITION is listed as -81.6%.
The result for `COc1ccc(-c2ccccc2CN)c(OC)c1` reads 60.2%.

The values above are taken from ChEMBL document CHEMBL4513216, “Probing the Open Global Health Chemical Diversity Library for Multistage-Active Starting Points for Next-Generation Antimalarials” (ACS Infect Dis, 2020).
